Experimental data published in PubChem BioAssay (NCATS).
Inconclusive results are not listed. Active and inactive are the calls of the source. Calls come from the whole dose curve; as a rule, active = well fitted inhibition curve with a large enough effect; inconclusive = small, poorly fitted or top-dose-only effect; inactive = no such curve, though single readings can be large or run the other way.

system: Zika virus NS2B-NS3 protease (unlinked complex); experiment: Primary screen GU Rhodamine qHTS for Zika virus inhibitors: Unlinked NS2B-NS3 protease assay (AID 1347159); settings: Recombinant ZIKV NS2B-NS3 protease, Rhodamine110 substrate fluorescence; series mostly up to 107 µM; note: nearly all actives have a fitted effect of over 60% in size
Outline: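 Noncovalent NS2B hydrophilic domain/NS3 protease complex (25 nM final) in 10 mM Tris-HCl pH 8.0, 0.01% Tween 20, preincubated 15 min with compounds (up to 114 microM), then 1.5 microM Rhodamine110 substrate. Fluorescence change over 15 min fitted to 4-parameter Hill.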
Potency is the fitted concentration of half-maximal effect.

| SMILES | Potency |
| --- | --- |
| O=C(Nc1ccccc1)c1ccc(Nc2nnc(-c3ccc(O)cc3)c3ccccc23)cc1 | 14.1 µM (active) |
| CCC(=C(c1ccc(OCCN2CCCC2)cc1)c1ccc(OCCN2CCCC2)cc1)c1ccccc1 | inactive |
| C=C1CCC2C(C)(C)CCCC2(C)C1CC/C(C)=C\CO (centres undefined) | 17.8 µM (active) |
| CC(=O)[C@H]1CC[C@H]2[C@@H]3CC=C4C[C@@H](OS(=O)(=O)O)CC[C@]4(C)[C@H]3CC[C@]12C | 17.8 µM (active) |
| O=C(Nc1ccc(Cl)cc1)Nc1cccc(-c2cccc(N3CCCC3)n2)c1 | inactive |
| O=C1C[C@]23C=CCN4CCC5c6cc7c(cc6N1[C@@]5(CC2)C43)OCO7 (some centres undefined) | inactive |
| C/C=C(/C)C(=O)O[C@H]1[C@H](OC(=O)/C(C)=C\C)[C@@]23C(CC1(C)C)[C@]1(CCC4[C@@]5(C)CC[C@H](O[C@@H]6O[C@H](C(=O)O)[C@@H](O)[C@H](O[C@@H]7O[C@H](CO)[C@H](O)[C@H](O)[C@H]7O[C@@H]7O[C@@H](C)[C@H](O)[C@@H](O)[C@H]7O[C@@H]7OC[C@@H](O)[C@H](O)[C@H]7O)[C@H]6O[C@@H]6O[C@H](CO)[C@H](O)[C@H](O)[C@H]6O)C(C)(C)C5CC[C@@]4(C)[C@]1(C)C[C@H]2O)O[C@H]3O (some centres undefined) | 3.98 µM (active) |
| CCC[C@@]1(CCc2ccccc2)CC(O)=C([C@H](CC)c2cccc(NS(=O)(=O)c3ccc(C(F)(F)F)cn3)c2)C(=O)O1 | 8.91 µM (active) |
| CC(=O)O[C@@H]1C2=C(O)C(=O)[C@](C)(OC(C)=O)C(=O)C2=CO[C@@]12O[C@@H](C)CC[C@H]2OC(C)=O | inactive |
